PubChem BioAssay AID1159580 (chemical genetic matrix, 2015)
Hit rate of the full screen: of about 5,500 compounds, about 2,000 (36%) were called active. Inconclusive results (about 18%) are left out. Cut-off read from the data, not from the text of the source: active = normalized growth mostly below about 0.91 (no sharp cut-off); inconclusive = no clear call, values can overlap the other calls; inactive = mostly above about 0.92. Some of the results follow.

Assay: chemical genetic growth profiling, strain panel (AID 1159580);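 note: tested at 20 µM; growth read once vehicle control cultures reached saturation at 30 °C; 1 = growth at the plate median or of vehicle wells; lower values mean less growth of the strain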
Conditions: growth OD

Measured: normalized growth

CC[C@H](C)C(=O)O[C@H]1C[C@@H](C)C=C2C=C[C@H](C)[C@H](CC[C@@H]3C[C@@H](O)CC(=O)O3)[C@H]21
inactive: S. cerevisiae deletion strains, locus YJR075W, strain HOC1, hits give low values 0.997 | S. cerevisiae deletion strains, locus YKL009W, strain mrt4, hits give low values 0.959 | S. cerevisiae deletion strains, locus YKL068W, hits give low values 0.988 | S. cerevisiae deletion strains, locus YKL085W, strain MDH1 (second series), hits give low values 0.993 | S. cerevisiae deletion strains, locus YKL085W, strain MDH1, hits give low values 0.993 | S. cerevisiae deletion strains, locus YKL160W, strain elf1, hits give low values 1 | S. cerevisiae deletion strains, locus YKL190W, strain CNB1, hits give low values 0.992 | S. cerevisiae deletion strains, locus YKR001C, strain vps1, hits give low values 0.986 | S. cerevisiae deletion strains, locus YKR026C, strain gcn3, hits give low values 0.999 | S. cerevisiae deletion strains, locus YKR091W, strain srl3, hits give low values 1 | S. cerevisiae deletion strains, locus YLL001W, strain dnm1, hits give low values 1.02 | S. cerevisiae deletion strains, locus YLL026W, hits give low values 1.01 | S. cerevisiae deletion strains, locus YLL041C, strain sdh2, hits give low values 1 | S. cerevisiae deletion strains, locus YLR027C, strain aat2, hits give low values 1.01 | S. cerevisiae deletion strains, locus YLR039C, strain RIC1, hits give low values 0.971 | S. cerevisiae deletion strains, locus YLR058C, strain SHM2, hits give low values 0.957 | S. cerevisiae deletion strains, locus YLR102C, strain apc9, hits give low values 0.994 | S. cerevisiae deletion strains, locus YLR113W, strain HOG1, hits give low values 1 | S. cerevisiae deletion strains, locus YLR221C, strain rsa3, hits give low values 1.01 | S. cerevisiae deletion strains, locus YLR258W, strain gsy2, hits give low values 1.01 | S. cerevisiae deletion strains, locus YLR262C, strain YPT6 (second series), hits give low values 1.11 | S. cerevisiae deletion strains, locus YLR262C, strain YPT6, hits give low values 0.916 | S. cerevisiae deletion strains, locus YLR268W, strain sec22, hits give low values 1.06 | S. cerevisiae deletion strains, locus YLR320W, strain mms22, hits give low values 0.992 | S. cerevisiae deletion strains, locus YLR330W, strain CHS5, hits give low values 0.969 | S. cerevisiae deletion strains, locus YLR342W, strain FKS1 (second series), hits give low values 0.968 | S. cerevisiae deletion strains, locus YLR342W, strain FKS1, hits give low values 1 | S. cerevisiae deletion strains, locus YLR357W, strain rsc2, hits give low values 0.908 | S. cerevisiae deletion strains, locus YLR370C, strain arc18, hits give low values 1.02 | S. cerevisiae deletion strains, locus YLR371W, strain rom2, hits give low values 0.982 | S. cerevisiae deletion strains, locus YLR384C, strain iki3, hits give low values 1.01 | S. cerevisiae deletion strains, locus YLR418C, strain cdc73, hits give low values 0.908 | S. cerevisiae deletion strains, locus YML016C, strain PPZ1, hits give low values 0.977 | S. cerevisiae deletion strains, locus YML032C, strain rad52, hits give low values 1.01 | S. cerevisiae deletion strains, locus YML120C, strain ndi1, hits give low values 1.01 | S. cerevisiae deletion strains, locus YML124C, strain tub3, hits give low values 0.98 | S. cerevisiae deletion strains, locus YMR058W, strain fet3, hits give low values 1 | S. cerevisiae deletion strains, locus YMR078C, strain ctf18, hits give low values 0.987 | S. cerevisiae deletion strains, locus YMR125W, strain sto1, hits give low values 0.984 | S. cerevisiae deletion strains, locus YMR129W, hits give low values 1.01 | S. cerevisiae deletion strains, locus YMR205C, strain PFK2, hits give low values 1 | S. cerevisiae deletion strains, locus YMR223W, strain ubp8, hits give low values 0.948 | S. cerevisiae deletion strains, locus YMR231W, strain pep5, hits give low values 0.998 | S. cerevisiae deletion strains, locus YMR263W, strain SAP30, hits give low values 0.987 | S. cerevisiae deletion strains, locus YMR307W, strain GAS1, hits give low values 0.984 | S. cerevisiae deletion strains, locus YNL067W, strain RPL9B, hits give low values 1.01 | S. cerevisiae deletion strains, locus YNL071W, strain lat1, hits give low values 1.01 | S. cerevisiae deletion strains, locus YNL128W, strain TEP1, hits give low values 0.97 | S. cerevisiae deletion strains, locus YNL153C, strain GIM3, hits give low values 1.02 | S. cerevisiae deletion strains, locus YNL183C, strain NPR1, hits give low values 0.939 | S. cerevisiae deletion strains, locus YNL209W, strain ssb2, hits give low values 1.01 | S. cerevisiae deletion strains, locus YNL233W, strain BNI4, hits give low values 1.01 | S. cerevisiae deletion strains, locus YNL248C, strain rpa49, hits give low values 1.01 | S. cerevisiae deletion strains, locus YNL250W, strain rad50, hits give low values 0.958 | S. cerevisiae deletion strains, locus YNL271C, strain bni1, hits give low values 0.994 | S. cerevisiae deletion strains, locus YNL298W, strain CLA4, hits give low values 0.99 | S. cerevisiae deletion strains, locus YNL307C, strain MCK1, hits give low values 0.948 | S. cerevisiae deletion strains, locus YNL322C, strain KRE1 (second series), hits give low values 1.02 | S. cerevisiae deletion strains, locus YNL322C, strain KRE1, hits give low values 0.986 | S. cerevisiae deletion strains, locus YNR049C, strain mso1, hits give low values 1.01 | S. cerevisiae deletion strains, locus YNR052C, strain pop2, hits give low values 0.999 | S. cerevisiae deletion strains, locus YOL006C, strain TOP1, hits give low values 0.953 | S. cerevisiae deletion strains, locus YOL012C, strain htz1 0.797 | S. cerevisiae deletion strains, locus YOL147C, strain pex11, hits give low values 0.986 | S. cerevisiae deletion strains, locus YOR001W, strain rrp6, hits give low values 1.02 | S. cerevisiae deletion strains, locus YOR061W, strain CKA2, hits give low values 0.964 | S. cerevisiae deletion strains, locus YOR069W, strain VPS5, hits give low values 0.981 | S. cerevisiae deletion strains, locus YOR070C, strain gyp1, hits give low values 1 | S. cerevisiae deletion strains, locus YOR080W, strain dia2, hits give low values 0.998 | S. cerevisiae deletion strains, locus YOR083W, strain WHI5, hits give low values 1 | S. cerevisiae deletion strains, locus YOR106W, strain vam3, hits give low values 0.99 | S. cerevisiae deletion strains, locus YOR136W, strain idh2, hits give low values 0.98 | S. cerevisiae deletion strains, locus YOR144C, strain elg1, hits give low values 0.993 | S. cerevisiae deletion strains, locus YOR184W, strain ser1, hits give low values 0.94 | S. cerevisiae deletion strains, locus YOR231W, strain MKK1, hits give low values 0.983 | S. cerevisiae deletion strains, locus YOR265W, strain rbl2, hits give low values 1.01 | S. cerevisiae deletion strains, locus YOR270C, strain vph1, hits give low values 0.881 | S. cerevisiae deletion strains, locus YOR290C, strain snf2, hits give low values 1.02 | S. cerevisiae deletion strains, locus YOR316C, strain cot1, hits give low values 0.993 | S. cerevisiae deletion strains, locus YPL051W, strain arl3, hits give low values 0.999 | S. cerevisiae deletion strains, locus YPL055C, strain LGE1, hits give low values 0.939 | S. cerevisiae deletion strains, locus YPL078C, strain atp4, hits give low values 1.01 | S. cerevisiae deletion strains, locus YPL106C, strain sse1, hits give low values 1.06 | S. cerevisiae deletion strains, locus YPL240C, strain hsp82, hits give low values 1.01 | S. cerevisiae deletion strains, locus YPL241C, strain CIN2, hits give low values 0.979 | S. cerevisiae deletion strains, locus YPL256C, strain CLN2, hits give low values 1.02 | S. cerevisiae deletion strains, locus YPR119W, strain clb2, hits give low values 0.986 | S. cerevisiae deletion strains, locus YPR141C, strain kar3, hits give low values 0.971 | S. cerevisiae deletion strains, locus YPR163C, strain tif3, hits give low values 0.995 | S. cerevisiae deletion strains, locus YPR167C, strain met16, hits give low values 0.99 | S. cerevisiae deletion strains, strain wtn01, hits give low values 1.01 | S. cerevisiae strains, strain wild type, hits give low values 0.963
